Compounds without any hit were thinned out: in the full panel of roughly 83,000, 20% have a hit.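 How to read the values: 0–100, growth inhibition (40 = 60% inhibited); 0, no net growth; -100 to 0, cell death (-40 = 40% of starting cells died; -100 = all dead).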 The source made the active and inactive calls. The calls were made as follows: active = growth percent below 10; inactive = the rest.
Legend:
Test in all cases: NCI-60 one-dose screen, 48 h (100 = growth as untreated, 0 = no growth, -100 = all killed)
Conditions in all cases: 10 µM
[1] = tested on: SK-MEL-2 melanoma
[2] = tested on: EKVX NSCLC
[3] = tested on: SN12C renal
[4] = tested on: UO-31 renal
[5] = tested on: TK-10 renal
[6] = tested on: ACHN renal
[7] = tested on: CAKI-1 renal
[8] = tested on: A498 renal
[9] = tested on: CCRF-CEM leukemia
[10] = tested on: MOLT-4 leukemia
[11] = tested on: SR leukemia
[12] = tested on: RPMI-8226 leukemia
[13] = tested on: OVCAR-8 ovarian
[14] = tested on: OVCAR-5 ovarian
[15] = tested on: OVCAR-4 ovarian
[16] = tested on: SK-OV-3 ovarian
[17] = tested on: IGROV1 ovarian
[18] = tested on: OVCAR-3 ovarian
[19] = tested on: HS 578T breast
[20] = tested on: NCI/ADR-RES ovarian

Measured: growth

CC(C)C1=C[C@@]23CC[C@@H]4[C@](C)(CCC[C@]4(C)C(=O)NCc4ccccc4)[C@H]2C[C@@H]1[C@H]1C(=O)OC(=O)[C@H]13
inactive: [1] 47% | [2] 33.9% | [3] 52.1% | [4] 43.4% | [5] 44.9% | [6] 25.7% | [7] 77.1% | [8] 85.2% | [9] 16.7% | [10] 15.5% | [12] 24.7% | [13] 42.7% | [14] 93.6% | [15] 49.8% | [16] 74.5% | [17] 31.1% | [18] 42% | [19] 44.6% | [20] 37.4%
active: [11] 6.39%

O=C(CSc1nnc(-c2ccc3nc(-c4ccc(Cl)cc4)[nH]c3c2)o1)Nc1ccc(Cl)cc1
active: [1] -25.2% | [2] 5.97% | [3] -93.7% | [4] -45.4% | [6] -89.7% | [7] -35.6% | [9] -1.24% | [10] -4.88% | [11] 3.21% | [12] 0.0065% | [13] -17.6% | [14] -10.2% | [15] -46.7% | [17] -18.8% | [18] -15.4% | [19] -32.5%
inactive: [5] 50.7% | [8] 26% | [16] 21.6% | [20] 11.8%

CC1=C(c2cc(-c3ccc(Cl)cc3)c(C#N)c(N)n2)C(c2ccccc2)NC(=S)N1 (stereo not given)
inactive: [1] 98.6% | [2] 98.6% | [3] 62.2% | [4] 63.5% | [5] 114% | [6] 19.6% | [7] 72.3% | [8] 137% | [14] 93.5% | [15] 81.3% | [16] 126% | [17] 65.7% | [18] 17.1% | [19] 75.3% | [20] 37.9%
active: [9] 7.65% | [10] 6.11% | [11] 2.54% | [12] 9.51% | [13] 5.74%

CN(C)c1nc(NCCNS(=O)(=O)c2ccc(C(=O)/C=C/c3ccccc3)cc2)nc(Nc2ccc(F)cc2)n1
inactive: [1] 81% | [2] 29.1% | [4] 18.2% | [5] 92.5% | [6] 12.7% | [7] 38.1% | [8] 61.1% | [9] 14.8% | [12] 18.2% | [13] 41.9% | [14] 38.2% | [15] 25.2% | [16] 97.8% | [19] 72.9% | [20] 15.7%
active: [3] -89% | [10] 8.21% | [11] -4.76% | [17] 8.78% | [18] -42.2%

CCCn1c(=O)c2[nH]c(-c3ccc(OCc4nc5ccccc5[nH]4)cc3)nc2n(CCC)c1=O
inactive: [1] 81.6% | [2] 55.7% | [4] 35.7% | [5] 17.4% | [6] 32.4% | [7] 39.1% | [9] 87.8% | [10] 70.7% | [11] 39% | [12] 40% | [13] 27.6% | [14] 92.2% | [16] 40.3% | [17] 39.8% | [18] 26.8% | [20] 66.3%
active: [3] 2.85% | [8] -10.5% | [15] 3.46% | [19] -17.8%

O=C(CSc1nnc(-c2c[nH]c3ccccc23)n1-c1ccccc1)c1ccccc1
inactive: [1] 91.9% | [2] 68.4% | [3] 44.7% | [4] 55.5% | [5] 72% | [6] 60.5% | [7] 53.2% | [8] 106% | [9] 91.4% | [10] 90.6% | [11] 81.6% | [12] 81.3% | [13] 14.7% | [14] 88.6% | [16] 85.6% | [17] 55.1% | [18] 60.8% | [19] 24.1% | [20] 14.8%
active: [15] -2.47%

O=C(Nc1cccc([N+](=O)[O-])c1)Nc1cccc([N+](=O)[O-])c1
inactive: [1] 91.1% | [2] 77.1% | [3] 82.4% | [4] 63.9% | [5] 84.2% | [6] 84.8% | [7] 83.7% | [8] 94.4% | [9] 69.7% | [10] 76.4% | [11] 88.7% | [12] 31.9% | [13] 88.7% | [14] 94.1% | [15] 73.6% | [16] 129% | [17] 88.6% | [18] 60.7% | [19] 92.5% | [20] 65.4%

CCCCSc1nc(Nc2ccc(/C(C)=N/NC(N)=S)cc2)c(C#N)c(-c2ccc(OC)cc2)n1
active: [3] 7.27% | [4] -19.7% | [5] -0.624% | [15] -43.9% | [18] -27.2%
inactive: [1] 104% | [2] 79.4% | [6] 55.2% | [7] 51.6% | [8] 32.2% | [9] 86.2% | [10] 67.7% | [11] 40.2% | [12] 67.8% | [13] 11.8% | [14] 130% | [16] 94.9% | [17] 68.4% | [19] 20.3% | [20] 25.8%

COc1ccc(-c2cc(-c3cc(C(=O)c4ccccc4)n4ccc(C)cc34)nc(N)c2C#N)cc1
active: [19] 8.95%
inactive: [1] 84.8% | [2] 81.2% | [3] 70% | [4] 65% | [5] 92.4% | [6] 56.4% | [7] 69.9% | [8] 127% | [9] 98.3% | [10] 93.8% | [11] 86.7% | [12] 78.9% | [13] 20.2% | [14] 90% | [15] 24.2% | [16] 94.4% | [17] 79.1% | [18] 60.5% | [20] 43.6%

COc1cc(/C=C/C(=O)c2ccc(NC(=O)CSc3nnc(-c4c[nH]c5ccccc45)n3-c3ccccc3)cc2)cc(OC)c1OC
inactive: [1] 99.9% | [2] 90.6% | [3] 74.2% | [4] 75% | [5] 117% | [6] 89.3% | [7] 95.7% | [8] 138% | [9] 60.5% | [10] 41.5% | [11] 35.3% | [13] 50.1% | [14] 108% | [15] 93% | [16] 121% | [17] 48.8% | [18] 66% | [19] 93.2% | [20] 96.1%
active: [12] 6.57%

COc1cc(/C=C/C(=O)c2ccc(S(=O)(=O)NCCNc3nc(Nc4ccc(F)cc4)nc(N(C)C)n3)cc2)cc(OC)c1OC
active: [3] -32.1% | [6] -49% | [9] 8.16% | [10] 8.5% | [11] 3.14% | [12] 7.35% | [13] -65% | [14] -23.4% | [17] -48.9% | [18] -88.1%
inactive: [1] 98.4% | [2] 48.4% | [4] 40.2% | [5] 66.3% | [7] 20.1% | [8] 81.3% | [15] 22.8% | [16] 109% | [19] 67.3% | [20] 46.6%

O/N=C(\CSc1nnc(-c2c[nH]c3ccccc23)n1-c1ccccc1)c1ccc(Cl)cc1
active: [2] 2.05% | [3] -16.2% | [5] -23.2% | [6] 3.34% | [7] -10.7% | [9] -5.19% | [10] -7.37% | [12] -13.4% | [13] 6.37% | [14] -43.4% | [15] -81.3% | [16] -1.58% | [17] -34.1% | [19] -31.7% | [20] -70.2%
inactive: [1] 20.1% | [4] 34.4% | [8] 83.7% | [11] 12.8% | [18] 34.2%

CCCCSc1nc(Nc2ccc(/C(C)=N/NC(N)=S)cc2)c(C#N)c(-c2ccc(F)cc2)n1
active: [13] 7.66%
inactive: [1] 72.9% | [2] 57.5% | [3] 29.2% | [4] 19.6% | [5] 46% | [6] 14.5% | [7] 45.2% | [8] 63.1% | [9] 55.3% | [10] 63.6% | [11] 52.4% | [12] 58.2% | [14] 64.4% | [15] 16.3% | [16] 78.4% | [17] 49.6% | [18] 35.4% | [19] 28.8% | [20] 37.5%

COc1ccc(-c2c(N)c(=O)n(C)c3ccccc23)cc1
inactive: [1] 77.4% | [2] 52.4% | [3] 52.8% | [4] 29.7% | [5] 118% | [6] 59.4% | [7] 62.1% | [8] 110% | [9] 54.6% | [10] 37.3% | [11] 36.3% | [12] 25.1% | [13] 73.9% | [14] 76.7% | [15] 56.5% | [16] 100% | [17] 46.5% | [18] 51.5% | [19] 66.9% | [20] 58.5%

N#Cc1ccc(-c2nn(-c3ccc(C(=O)O)cc3)cc2CNc2ccc(Oc3ccccc3)cc2)cc1
inactive: [1] 55.6% | [2] 75% | [3] 34.1% | [4] 66.5% | [5] 77.1% | [6] 47.3% | [7] 59.7% | [8] 73% | [9] 19.3% | [10] 19.9% | [11] 37.3% | [12] 22.4% | [13] 39.2% | [14] 81.1% | [15] 73.7% | [16] 111% | [17] 74.7% | [18] 45.1% | [19] 53.9% | [20] 17.1%
